Screening results deposited in PubChem BioAssay by National Center for Advancing Translational Sciences (NCATS).
In the library only some 11% were active in any assay of this set; here they are far more common.
Pf growth 48h – Primary qHTS for delayed death inhibitors of the malarial parasite plastid, 48 hour incubation; P. falciparum luciferase growth in erythrocytes, 48 h; Potency, µM (highest dose often 28.7 µM), inactives show at the highest dose activity change, negative = inhibition, hits mostly inhibitors; hit rate 5.9% among 310,000; AID 504832, 2011; also: % is scaled to controls: 0 for no effect and ±100 for the full control effect
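A one-generation exposure of luciferase-tagged malaria parasites in RPMI 1640/Albumax erythrocyte culture, 37 C and 5% CO2. Inhibition is inferred from decreased luminescence after adding detection reagent.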
VACV mCherry inh – qHTS for Stage-Specific Inhibitors of Vaccinia Orthopoxvirus: mCherry Reporter Primary qHTS. Vaccinia virus mCherry reporter infection, fluorescence. Potency, µM (top dose mostly 36.5 µM), for the others: top-dose activity change, negative = inhibition, most hits filed as inhibitors. hit rate 0.63% among 310,000; calls by dose curve; tested in A549 cells; also: % is scaled to controls: 0 for no effect and ±100 for the full control effect; nearly all actives have a fitted effect of over 35% in size
NS1 function inh – qHTS Assay for Inhibitors of Influenza NS1 Protein Function. AID 2326, 2010. Potency, µM (titrated, usually from 46.1 µM), for the others: at the highest dose activity, positive = more growth. hit rate 0.4% among 270,000; calls by dose curve; also: actives are rising curves; nearly all actives have a fitted effect of over 50% in size
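A cell-based growth assay was used: compounds that relieve NS1-induced slow growth of budding yeast raise OD600. Assay medium was yeast nitrogen base with ammonium sulphate and -URA supplement, pH 6.0, with 2% galactose.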
HCV inh – qHTS Assay for Inhibitors of Hepatitis C Virus (HCV); Huh7.5.1 HCVcc-Cre infection, luciferase reporter, 44 h; Potency, µM (doses to about 41.8 µM), for the others: at the highest dose activity change, negative = inhibition, hits mostly inhibitors; hit rate 3.4% among 340,000; also: % is scaled to controls: 0 for no effect and ±100 for the full control effect
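Whole-lifecycle infectious HCVcc-Cre system; cells 1,000/well, compound then virus (~0.5 moi) added 4 h after plating, 44 h culture. Luciferase read 15 sec following 15 min substrate incubation, room temp.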
VACV Venus inh – qHTS for Stage-Specific Inhibitors of Vaccinia Orthopoxvirus: Venus Reporter Primary qHTS | Vaccinia virus Venus reporter expression, fluorescence | Potency, µM (doses to about 36.5 µM), for the others: at the top dose activity change, negative = inhibition, hits mostly inhibitors | hit rate 0.46% among 330,000; calls by dose curve; tested in A549 cells; also: % is scaled to controls: 0 for no effect and ±100 for the full control effect; nearly all actives have a fitted effect of over 30% in size
Pf growth 96h – Primary qHTS for delayed death inhibitors of the malarial parasite plastid, 96 hour incubation. Potency, µM (top dose mostly 28.7 µM), inactives show at the top dose activity change, negative = inhibition, hits mostly inhibitors. hit rate 6.9% among 320,000. P. falciparum luciferase reporter growth, 96 h; also: % is scaled to controls: 0 for no effect and ±100 for the full control effect
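Infected RBCs, 2% Hct / 0.05% parasitemia final; luciferase-reporter P. falciparum; cpd 96 h, 37 C, 5% CO2; luciferase detection reagent; luminescence.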
The depositor's hits bear a star; i = inactive; ? = inconclusive; · = not tested or not shown; [ ] = another dose, or the depositor's remark. Unless noted, calls follow the shape of the dose curve; as a rule, active = well fitted inhibition curve with a large enough effect; inconclusive = small, poorly fitted or top-dose-only effect, or another doubt; inactive = no such curve, though single readings can be large or run the other way. Potency is read from the fitted curve at half-maximal effect.

SMILES	Pf growth 48h	VACV mCherry inh	NS1 function inh	HCV inh	VACV Venus inh	Pf growth 96h
COc1cc(C(=O)NCCSc2ccccc2)cc(OC)c1OC	-8.5%	-13.7%	-22.1%	-17.1%	-4.5%	10.4µM*
O=C(COc1ccccc1)Nc1cc(S(=O)(=O)N2CCOCC2)ccc1N1CCCC1	?	i	·	2.9%	-6.2%	?
O=C(Nc1ccccc1)c1nn(-c2ccccc2)c(=O)cc1C(F)(F)F	30.6%	·	0.7%	?	8.9%	?
O=c1[nH]c(=O)n(C2CC(O)C(CO)O2)cc1Br (configuration not stated)	·	?	·	1.3%	-20.2%	·
c1ccc(C(CN2CCOCC2)c2ccccc2)cc1	0.0%	·	2.1%	16.8%	·	8.28µM*
COc1ccc([C@H]2C[C@H](n3cc(-c4ccc(F)cc4)nn3)[C@@H](O)CN2Cc2cccs2)cc1	·	8.0%	·	·	-9.7%	·
CCOc1ccc(-c2nnn(CC(=O)NCc3ccc(C)cc3)n2)cc1	0.8%	i	·	-2.2%	-10.6%	7.38µM*
NC(=O)Cc1ccc(C(=O)c2ccccc2)s1	33.5%	i	-3.4%	16.1%	-7.9%	41.8%
CCCn1c(NCc2ccc(C)o2)nc2ccccc21	?	-14.4%	-48.3%	-5.9%	-3.2%	·
CCOc1ccc(OCC(=O)Nc2ccccc2N2CCCC2)cc1	?	i	·	?	-24.0%	11.7µM*
CC(C)=CCc1c(O)cc2c(=O)c3ccc(O)cc3oc2c1O	·	-23.2%	·	?	-15.6%	·
Cc1cccc(C)c1NC(=O)CN(C)C(=O)c1ccccc1Sc1ccccc1C#N	9.28µM*	·	·	-5.9%	·	?
COC(=O)c1ccccc1NC1c2ccccc2C(=O)N1c1cccnc1 (configuration not stated)	?	3.2%	-38.5%	-1.1%	1.1%	-14.2%
CCCOc1cccc(-c2cc(C(=O)NN)c3ccccc3n2)c1	?	-29.2%	?	13.6%	-11.5%	?
COc1ccc([N+](=O)[O-])cc1NCC(=O)Nc1cccc(S(=O)(=O)N2CCCC2)c1	5.22µM*	-2.6%	·	?	-22.4%	?
COc1cccc(CC(=O)Nc2cc(S(=O)(=O)N3CCOCC3)ccc2N2CCOCC2)c1	?	-6.4%	·	11.1%	-8.0%	10.4µM*
Cc1ccc(CC(=O)Nc2ccc(C(=O)N3CCOCC3)cc2)cc1	6.2%	-10.2%	9.6%	28.6%	-3.0%	36.4%
Cc1ccc(Cn2c(C(=O)NCCCN3CCOCC3)cc3sccc32)cc1	11.7µM*	·	0.8%	?	·	115.6%
CCCCNS(=O)(=O)c1ccc(OCC(=O)N2CCN(Cc3ccc4c(c3)OCO4)CC2)cc1	?	·	-16.8%	3.16µM*	·	10.4µM*
O=c1[nH]c(CSc2ncn[nH]2)nc2ccccc12	16.2%	-29.6%	2.6%	-18.9%	0.5%	22.4%
CN1CCc2c(sc3c2C(=O)NC(c2ccc(OC(=O)c4ccccc4)cc2)N3)C1 (configuration not stated)	·	-15.7%[7.34 µM]	·	·	-8.7%[7.34 µM]	·
COC(=O)C1=C(c2ccc(Cl)c(C(F)(F)F)c2)C[C@@H]2CC[C@H]1N2C(=O)N1CCCC1	11.7µM*	-5.5%	·	31.6µM*	-26.6%	?
Nc1nc(N)c2[nH]cnc2n1	·	-19.2%	·	6.31µM*	-22.9%	·
C#CCOCCOCCOCCNc1nc(N2CCN(C(=O)CCCCCCCCCCNC(=O)[C@H]([C@@H](C)CC)n3cc(CCCCCN)nn3)CC2)nc(N2CCN(C(=O)CCCCCCCCCCNC(=O)[C@H](CO)n3cc(CCCCCN)nn3)CC2)n1	13.1µM*	?	·	?	10µM*	?
Cc1ccc(-c2csc(N3CCN(CCCn4c(C(F)(F)F)nc5ccccc54)CC3)n2)cc1	?	-20.8%	?	4.6%	-26.2%	?
SMILES	Pf growth 48h	VACV mCherry inh	NS1 function inh	HCV inh	VACV Venus inh	Pf growth 96h
CC1CC(C)CN(C(=O)c2nn(C)c3c2CSc2ccccc2-3)C1 (configuration not stated)	?	i	-42.8%	-18.3%	-26.4%	5.86µM*
O=C(Nc1ccc(Cl)c(Cl)c1)Nc1ccc(N2CCCC2)c(S(=O)(=O)Nc2ccccc2Cl)c1	13.1µM*	12.6µM*	-6.5%	?	11.2µM*	3.7µM*
Cc1cc(OCC(=O)NCC2(N3CCN(C)CC3)CCCCC2)cc(C)c1Cl	·	-7.6%	·	·	-24.6%	·
Cc1nc2cc(C(=O)N3CCC4(CC3)OCCO4)ccc2n1-c1ccc(Br)cc1	-13.6%	·	-17.4%	4.5%	-11.4%	23.4%
COc1ccc(C2(CCN)CC(C)N(C)CC2C)cc1 (configuration not stated)	0.0%	·	5.8%	10.1%	?	1.65µM*
Cc1ccc(C2(O)CC(C)N(C)CC2C)cc1 (configuration not stated)	3.8%	·	6.2%	-11.2%	-9.3%	?
CC(C)(C)SCCNC(=O)COc1ccccc1	25.5%	i	-2.3%	-4.6%	-8.4%	27.8%
CCOC(=O)C1(C)CCCN1C(=O)c1cccc(F)c1 (configuration not stated)	·	4.1%	·	·	4.0%	·
Cc1ccc(CNC(=O)c2ccc(NC(=O)C3=CSCCO3)cc2)cc1	13.7%	·	7.2%	9.2%	·	-16.2%
Cc1c(C(=O)O)sc(=S)n1-c1ccc(Cl)cc1	-9.3%	-5.3%	13.4%	2.5%	1.1%	-5.0%
CCOc1cc(/C=N/O)ccc1OCc1ccc([N+](=O)[O-])cc1	-27.2%	-1.8%	3.7%	?	-28.4%	9.0%
CC(CN1CCOCC1)OC(=O)c1cccc(Br)c1 (configuration not stated)	·	·	-1.2%	24.2%	-1.8%	-22.1%
Cc1ccc(Cl)cc1NC(=O)Cn1cc2c(n1)CCCC2	·	·	-83.1%	-20.9%	·	2.08µM*
CCN(CC)CCNC(C(=O)OCCC(C)C)c1ccccc1 (configuration not stated)	16.9µM*	·	·	·	·	13.5µM*
Clc1cccc(Nc2ncnc3ccc(Br)cc23)c1	3.7µM*	-10.3%	-171.3%	?	?	4.15µM*
